Experimental data as given in PubChem BioAssay (NCI).
About 79,000 compounds went through this panel and 15% of them were active in at least one assay; those are over-represented in the sample as a whole. Unmarked numbers belong to inactive results. Activity calls are given as the source filed them. No stated cut-off is given here; in the data, active means growth inhibition above about 70%; inactive means the rest. Where a SMILES comes first, the peptide text is derived from it. The star is where a group is joined. Boc = CC(C)(C)OC(=O)*; OBn = c1ccc(CO*)cc1; Bn = c1ccc(C*)cc1

How the values were obtained:
[1] = NCI Yeast Anticancer Drug Screen. Data for the rad50 strain (AID 155);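 further: 0% = growth of vehicle-only cultures of the same strain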; conditions: S. cerevisiae rad50 strain growth inhibition, hits give high values
Outline: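 Inhibition values express reduced yeast growth in compound-treated cultures relative to vehicle-treated controls.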

[2] = NCI Yeast Anticancer Drug Screen. Data for the mec2-1 strain (AID 157); conditions: S. cerevisiae mec2-1 strain, hits give high values
Outline: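 Yeast mec2-1 mutant treated with compound. Readout: growth inhibition vs vehicle controls.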

[3] = NCI Yeast Anticancer Drug Screen. Data for the sgs1 mgt1 strain (AID 161);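 further: 0% = growth of cultures given vehicle only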; conditions: S. cerevisiae sgs1 mgt1 strain, hits give high values
Outline: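 Genetically altered yeast, compound exposure, growth inhibition relative to vehicle.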

[4] = NCI Yeast Anticancer Drug Screen. Data for the cln2 rad14 strain (AID 165);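 further: 0% = growth equal to vehicle treated cultures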; conditions: S. cerevisiae cln2 rad14 strain, hits give high values
Outline: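 cln2 rad14 yeast strain; compound exposure; growth inhibition read vs vehicle controls.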

[5] = NCI Yeast Anticancer Drug Screen. Data for the bub3 strain (AID 167); conditions: S. cerevisiae bub3 mutant strain, hits give high values
Outline: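 Steps: expose the mutant yeast strain to compound; grow alongside vehicle-treated cultures; measure growth; express inhibition against the vehicle cultures.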

[6] = NCI Yeast Anticancer Drug Screen. Data for the mlh1 rad18 strain (AID 175); conditions: S. cerevisiae mlh1 rad18 strain growth inhibition, hits give high values
Outline: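 Yeast w/ defined DNA-repair lesions; compound exposure; growth vs vehicle controls → % inhibition.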

[7] = at 5.0 µM (retest, dose inferred, filed as 0.5)
[8] = at 50.0 µM (retest, dose inferred, filed as 5.0)

SMILES	growth inhibition [1, 7]	growth inhibition [1, 8]	growth inhibition ([1]; at 50.0 µM)	growth inhibition [2, 7]	growth inhibition [2, 8]	growth inhibition ([2]; at 50.0 µM)	growth inhibition [3, 7]	growth inhibition [3, 8]	growth inhibition ([3]; at 50.0 µM)	growth inhibition [4, 7]	growth inhibition [4, 8]	growth inhibition ([4]; at 50.0 µM)	growth inhibition [5, 7]	growth inhibition [5, 8]	growth inhibition ([5]; at 50.0 µM)	growth inhibition [6, 7]	growth inhibition [6, 8]	growth inhibition ([6]; at 50.0 µM)
O=Nc1cc(-c2ccccc2)c2ccccc2c1O	14%	86% (active)	-2.65%	14%	96% (active)	31.9%	6%	93% (active)	-10.4%	15%	97% (active)	97.5% (active)	22%	95% (active)	97.4% (active)	23%	96% (active)	2.45%
COc1ccc(C(=O)CC2(O)C(=O)N(C)c3c(Cl)cc(Cl)cc32)cc1 (configuration not stated)	-1%	61%	67.6%	3%	56%	67.3%	4%	63%	61.2%	-2%	66%	62%	-2%	65%	69%	-2%	64%	87.2% (active)
Cc1ccc(N=C=C(c2ccccc2)c2ccccc2)cc1	12%	46%	67.5%	26%	39%	59.3%	17%	70% (active)	65.8%	9%	35%	48%	28%	58%	67.2%	30%	77% (active)	71.2% (active)
N#C/C(=C\c1c(Cl)cccc1Cl)c1ccccc1	11%	37%	64.3%	-9%	13%	29.3%	12%	33%	42.5%	8%	35%	23%	21%	62%	45.8%	-18%	55%	70.7% (active)
CCCCN(CCCC)Cc1cc(Nc2c3ccc(Cl)cc3nc3ccc(OC)cc23)ccc1O	4%	91% (active)	79.2% (active)	10%	56%	86.7% (active)	-19%	95% (active)	75.4% (active)	-4%	23%	89.5% (active)	-3%	36%	58.4%	7%	79% (active)	98.1% (active)
COc1cc2oc(-c3ccc(O)cc3O)c(CC=C(C)C)c(=O)c2c(O)c1/C=C/C(C)C	17%	97% (active)	89.5% (active)	8%	98% (active)	90.7% (active)	10%	97% (active)	91% (active)	24%	98% (active)	88.8% (active)	11%	97% (active)	88.8% (active)	9%	97% (active)	90.3% (active)
CCN1/C(=C\c2cc[n+](CC)c3ccccc23)C=Cc2ccccc21	-3%	96% (active)	42.4%	2%	96% (active)	51.5%	-1%	86% (active)	32.4%	-8%	96% (active)	-31.4%	6%	97% (active)	68.8%	1%	97% (active)	53.4%
O=C(Nc1cccc(Br)c1)Oc1cccc2cccnc12	61%	97% (active)	85.7% (active)	65%	99% (active)	89.8% (active)	99% (active)	99% (active)	85.3% (active)	76% (active)	99% (active)	81.1% (active)	91% (active)	73% (active)	87.8% (active)	64%	98% (active)	85% (active)
CC1=C(C(=O)Nc2ccccc2C)C(c2ccc(Cl)c(Cl)c2)C(C(=O)Nc2ccccc2C)=C(C)N1	5%	5%	84% (active)	2%	2%	76.3% (active)	-5%	-5%	79.4% (active)	8%	8%	78.5% (active)	-19%	-19%	82% (active)	8%	8%	77.1% (active)
O=C(Nc1ccc(S(=O)(=O)NC2CCCCC2)cc1)OCc1ccccc1	91% (active)	17%	57%	99% (active)	26%	9.85%	100% (active)	12%	73% (active)	28%	-10%	30.7%	99% (active)	43%	28.4%	91% (active)	30%	54.6%
CN(C)C(=O)c1ccc(SC(=S)NCc2ccccc2)cc1	11%	99% (active)	98.5% (active)	0%	100% (active)	97% (active)	3%	98% (active)	97.8% (active)	7%	99% (active)	96.2% (active)	-11%	99% (active)	81% (active)	24%	42%	98.8% (active)
CNc1ccc2c(c1)c1ccccc1n2C	11%	26%	71.3% (active)	2%	-67%	4.2%	3%	21%	40.1%	-1%	-1%	65.5%	-1%	35%	74.5% (active)	14%	34%	52%
CC(C)CC(NC(=O)C(Cc1ccccc1)NC(=O)C(COCc1ccccc1)NC(=O)OC(C)(C)C)C(=O)OCc1ccccc1 (stereo not drawn) (Boc-Ser(Bn)-Phe-Leu-OBn; configuration not given here)	16%	13%	16.8%	22%	15%	2.6%	-15%	-29%	17.2%	-3%	7%	16.2%	-4%	-7%	25.4%	26%	15%	24.3%
Cc1cccc(/C=N/Nc2cc(C)c3ccccc3n2)n1	10%	89% (active)	96.8% (active)	10%	96% (active)	89.2% (active)	16%	96% (active)	97.8% (active)	5%	86% (active)	82.3% (active)	-5%	95% (active)	93.6% (active)	14%	96% (active)	82.8% (active)
Oc1ccc(/C=N/NC(=S)Nc2ccccc2)nc1	1%	53%	82.8% (active)	4%	60%	86.8% (active)	6%	69%	82.8% (active)	-9%	42%	68.7%	11%	72% (active)	84.3% (active)	0%	78% (active)	84.2% (active)
NC1=CC(=O)c2ccccc2C1=O	18%	84% (active)	94.5% (active)	1%	48%	62.3%	26%	57%	85.2% (active)	9%	33%	-1.65%	42%	93% (active)	93.8% (active)	31%	84% (active)	95.5% (active)
C#CC(C)(C)Nc1c2ccccc2nc2ccccc12	7%	98% (active)	98.2% (active)	2%	97% (active)	94.6% (active)	-1%	98% (active)	98.8% (active)	0%	94% (active)	93.7% (active)	-2%	98% (active)	97.5% (active)	11%	98% (active)	98.7% (active)
C#CCNCc1ccccc1	18%	63%	66.8%	18%	47%	35.5%	11%	63%	89% (active)	0%	32%	29.4%	5%	78% (active)	76.8% (active)	-4%	49%	58.8%
c1ccc(/C(=N\Nc2nc3ccccc3s2)c2ccccn2)cc1	0%	88% (active)	71.7% (active)	9%	79% (active)	73.5% (active)	-6%	90% (active)	75.4% (active)	-17%	75% (active)	79.7% (active)	-6%	87% (active)	78.7% (active)	11%	89% (active)	81.3% (active)
